Drawing on publication PMC10726135, “HNF4α isoforms regulate the circadian balance between carbohydrate and lipid metabolism in the liver”, this text covers binding signal for 47 sequences.

In all, about 18,000 sequences were measured (“log2 normalized intensity”: median about 0.36, highest 2% from about 7.3 on). The list comes from a sample in which the highest values are over-represented; it also holds similar and randomly drawn sequences.

For the assay, the target named is T1, HNF4alpha8 (COS-7 nuclear extract) (Homo sapiens, UniProt P41235-5 1-452).
T1 sequence: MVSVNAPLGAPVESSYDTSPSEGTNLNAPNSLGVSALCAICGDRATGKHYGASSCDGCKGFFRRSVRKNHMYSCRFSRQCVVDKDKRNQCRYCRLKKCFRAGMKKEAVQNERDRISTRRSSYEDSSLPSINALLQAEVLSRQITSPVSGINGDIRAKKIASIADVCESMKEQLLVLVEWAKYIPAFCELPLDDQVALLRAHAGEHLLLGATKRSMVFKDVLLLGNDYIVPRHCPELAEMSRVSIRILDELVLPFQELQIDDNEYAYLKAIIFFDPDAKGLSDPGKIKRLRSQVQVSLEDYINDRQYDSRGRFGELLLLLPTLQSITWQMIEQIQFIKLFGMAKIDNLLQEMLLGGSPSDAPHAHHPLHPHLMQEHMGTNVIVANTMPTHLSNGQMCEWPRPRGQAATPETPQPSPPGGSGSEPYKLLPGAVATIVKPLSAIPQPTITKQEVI
In words: protein-binding microarray; COS-7 nuclear extract on double-stranded Agilent 4x180k PBM; binding buffer, salt, pH and temperature not given in the material; high values mean tight binding. The conditions noted are these: chain copies: 2; label: 3' end of strand 1 on the slide; dsDNA, one strand shown. In outline:
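Using CaPO4, COS-7 cells were transiently transfected with a human HNF4α isoform expression vector, and their nuclear extracts were applied to a custom Agilent SurePrint G3 4x180k double-stranded oligonucleotide array (~60 nt; ~44,000 test sequences in quadruplicate). Bound HNF4α was imaged at 2-µm resolution with an Agilent G2565CA scanner. Agilent software supplied the background-corrected, normalized gProcessedSignal that serves as the binding signal.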
As for “TACATTGAACTTTGAACACCTCTTCTTTCTGCCTAGGGAGATTAGAGTATCGGTCGA”, the binding signal was 5.51 log2 normalized intensity.
With “TGCCCTTGACTTTTTGTGGGGGCAGATGTTGCCTAGGGAGATTAGAGTATCGGTCGA”, the binding signal was determined as 2.31 log2 normalized intensity.
Then “TTTATTAGGGGTCAGCAAAGAACTCCCCAGGCCTAGGGAGATTAGAGTATCGGTCGA”, with 2.41 log2 normalized intensity; and “ATGCTAAAGTCTACATTCTAGATGACCCCTGCCTAGGGAGATTAGAGTATCGGTCGA”, with 6.17 log2 normalized intensity.
As for “GACCATGTGATGTGAAGAGTGTGGACTTTCGCCTAGGGAGATTAGAGTATCGGTCGA”, the binding signal was found to be 4.87 log2 normalized intensity.
“ATTTTTCCCTTTGATATTTATCAAGATGAAGCCTAGGGAGATTAGAGTATCGGTCGA”: the binding signal was determined as 0.842 log2 normalized intensity.
Then “TTTGTTGCCTCTTTTCTGCTTTTGGAATTTGCCTAGGGAGATTAGAGTATCGGTCGA”, with 3.37 log2 normalized intensity; and “GTGGTCCTAAGACTGACCTTTGATCATTTGGCCTAGGGAGATTAGAGTATCGGTCGA”, with 9.52 log2 normalized intensity.
To “CATCTTTGAGCTGGATGACCTTTGTCCTGGGCCTAGGGAGATTAGAGTATCGGTCGA” belongs 9.19 log2 normalized intensity; to “TGGACTTTGATCCTGATGACTGCAGAGCTTGCCTAGGGAGATTAGAGTATCGGTCGA”, 6.16 log2 normalized intensity; to “CATATCTGGAATTTCAAAGGGAGCATATGTGCCTAGGGAGATTAGAGTATCGGTCGA”, 1.31 log2 normalized intensity.
Then “TCTTGTGGTAATCTCTTTTGTGTTAGAGGGGCCTAGGGAGATTAGAGTATCGGTCGA”, with 1.02 log2 normalized intensity; and “TACTTAGTGTTTTATGTGTATTTACTTATTGCCTAGGGAGATTAGAGTATCGGTCGA”, with 1.74 log2 normalized intensity; and “AGATACTGAATCTCCCAGTGCTTTGATCTTGCCTAGGGAGATTAGAGTATCGGTCGA”, with 1.39 log2 normalized intensity.
On to “TACTTTGGACTGGGGACCTGGTCTGAGATAGCCTAGGGAGATTAGAGTATCGGTCGA”, for which the binding signal was 1.25 log2 normalized intensity.
Turning to “TGGGTTCAAAGGTCAGAAAAAGCTGACGCCGCCTAGGGAGATTAGAGTATCGGTCGA”, the binding signal was 7.25 log2 normalized intensity.
As for “TCTTTACACCATTGCAAGGATTCCAAATTTGCCTAGGGAGATTAGAGTATCGGTCGA”, the binding signal is 0.0367 log2 normalized intensity.
Then “GCGGCATTCCTGTCAAAATCTGATCTTTCCGCCTAGGGAGATTAGAGTATCGGTCGA”, with 1.47 log2 normalized intensity; and “AAATCCCCGCCTTTGACACAGGCGACCTTCGCCTAGGGAGATTAGAGTATCGGTCGA”, with 4.58 log2 normalized intensity.
“ATGTGTTTGCATGACTCATAAAGAACAGTTGCCTAGGGAGATTAGAGTATCGGTCGA”: the binding signal was 0.739 log2 normalized intensity.
Turning to “TTTCTGCTCTCAACTAGAGATAAACTTTTGGCCTAGGGAGATTAGAGTATCGGTCGA”, the binding signal stood at 0.481 log2 normalized intensity.
Consider “ACTCAGGCATTCTGACCTTTGTCTCCAGGCGCCTAGGGAGATTAGAGTATCGGTCGA”, for which the binding signal amounted to 6.52 log2 normalized intensity.
To “AGGAGGAGGTTCCTGGAACTCTGACCTTTGGCCTAGGGAGATTAGAGTATCGGTCGA” belongs 6.98 log2 normalized intensity.
Regarding “AAAATATGGACTTTGGAATTAAGAAAAGCTGCCTAGGGAGATTAGAGTATCGGTCGA”, the binding signal came to 5.77 log2 normalized intensity.
With “AGAATCATCTTTGAGCTGGATGACCTTTGTGCCTAGGGAGATTAGAGTATCGGTCGA”, the binding signal was determined as 8.24 log2 normalized intensity.
Turning to “GAAGATCGCAGACTTTGGACTCTGCAAGGAGCCTAGGGAGATTAGAGTATCGGTCGA”, the binding signal was 6.68 log2 normalized intensity.
In the case of “TACATTGGACAACTGTACTTTGGACTGGGGGCCTAGGGAGATTAGAGTATCGGTCGA”, the binding signal is 6.69 log2 normalized intensity.
With “AATGTTTGTAGGGACTTTGACCCCTAAAACGCCTAGGGAGATTAGAGTATCGGTCGA”, the binding signal is 9.59 log2 normalized intensity.
As for “CCTCCAGCTACTCACTCTTCCCAAATAGGTGCCTAGGGAGATTAGAGTATCGGTCGA”, the binding signal amounted to -0.273 log2 normalized intensity.
On to “CTGCGTAACTTACAGTGCACTTTGACCGCTGCCTAGGGAGATTAGAGTATCGGTCGA”, for which the binding signal worked out at 7.74 log2 normalized intensity.
Then “CCTCGAGGCAACCTTTGACCTGGTACTATGGCCTAGGGAGATTAGAGTATCGGTCGA”, with 6.8 log2 normalized intensity.
On to “TCCTCTCTCCCACAAGGGCAGCCCTGTTTAGCCTAGGGAGATTAGAGTATCGGTCGA”, for which the binding signal was -0.515 log2 normalized intensity.
To “GAGGCCAGTTTGACCTTTGCATTCTTACCCGCCTAGGGAGATTAGAGTATCGGTCGA” belongs 7.03 log2 normalized intensity.
To “TCAGGTGTTGCTCTCTTGCCATTCGTGGATGCCTAGGGAGATTAGAGTATCGGTCGA” belongs 0.994 log2 normalized intensity; to “GCAAGGAATTCAACCCTTGTCACTTTCCCTGCCTAGGGAGATTAGAGTATCGGTCGA”, 1.82 log2 normalized intensity; to “CATTTTTTTCCACCCTCCCCTCCCCCTCCTGCCTAGGGAGATTAGAGTATCGGTCGA”, 6.32 log2 normalized intensity.
For “CTGGAGTCCAAAGGTCAGCAAGCCTGGAGTGCCTAGGGAGATTAGAGTATCGGTCGA”, the binding signal was found to be 7.44 log2 normalized intensity.
With “AAATCTGCCCAACCTTTGCCCCTGGAGGGAGCCTAGGGAGATTAGAGTATCGGTCGA”, the binding signal was found to be 4.18 log2 normalized intensity.
To “TCAGCCTTAACTCAAAAGGCCAAAGTCCAAGCCTAGGGAGATTAGAGTATCGGTCGA” belongs 9.11 log2 normalized intensity; to “CACAGCTCGACCTTTGACCTTCGGCTTCCCGCCTAGGGAGATTAGAGTATCGGTCGA”, 9.06 log2 normalized intensity.
To “GGGCTGAGGATGAGGACTTTGGTCTTATTAGCCTAGGGAGATTAGAGTATCGGTCGA” belongs 4.45 log2 normalized intensity.
Then “ACTTTGACCTTGGCACTGAAGAATGTCTAAGCCTAGGGAGATTAGAGTATCGGTCGA”, with 2.09 log2 normalized intensity; and “CTGATTTAGCTATTTGACCTTCGGCCTCAAGCCTAGGGAGATTAGAGTATCGGTCGA”, with 8.73 log2 normalized intensity; and “ATCCTGCCTCCATTAATTAACCTTTGAGCTGCCTAGGGAGATTAGAGTATCGGTCGA”, with 6.76 log2 normalized intensity.
With “TACAGGCGTGAGCCACCGCGCCCCGCCCCCGCCTAGGGAGATTAGAGTATCGGTCGA”, the binding signal worked out at 6.17 log2 normalized intensity.
Turning to “TTCCGCGGACGTGTTCCCACAGTGCCCTCTGCCTAGGGAGATTAGAGTATCGGTCGA”, the binding signal amounted to 3.77 log2 normalized intensity.
Take “CAAGTTGGTTTACATTCTTAGAAGATAAAGGCCTAGGGAGATTAGAGTATCGGTCGA”: the binding signal is 0.323 log2 normalized intensity.
